Data as given in PubChem BioAssay (NCI).
Compounds without any hit were thinned out: in the full panel of roughly 83,000, 20% have a hit.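 Plates (96-well) were seeded with cells, treated with compound at one concentration, and incubated for 48 hours before percent growth was determined.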 Activity calls are given as the source filed them. How the source made its calls: active means growth percent below 10; inactive means the rest.

system: SNB-19 CNS; test: NCI-60 one-dose screen, 48 h (100 = growth as untreated, 0 = no growth, -100 = all killed); settings: 10 µM unless noted

SMILES	growth
COc1cc(-c2nc(-c3nc4cc(C(=O)c5ccccc5)ccc4[nH]3)cc3c2[nH]c2ccccc23)cc(OC)c1OC	103% (inactive)
COc1cc(C2=NOC(c3cc(OC)c(OC)c(OC)c3)C2)ccc1OCCCCOc1cc2c(cc1OC)C(=O)N1CCC[C@H]1C=N2 (stereo partly specified)	-9.51% (active)
O=C(CCCCCCc1nc2ccc(Br)cc2[nH]1)NO	1.94% (active)
CCCCOc1ncnc2nc[nH]c12	99.8% (inactive)
CC(C)=CCC[C@H](C)c1ccc(C)c2c1OCN(CCO)C2	57.9% (inactive)
O=C(Nc1cccc(Cl)c1)Nc1cc(C(F)(F)F)ccc1Cl	16.6% (inactive)
CCCCC(CCc1ccccn1)C(=O)c1ccccc1 (stereo unspecified)	110% (inactive)
Nc1cccc(S(=O)(=O)c2cccc(N)c2)c1	133% (inactive)
O=C(Nc1ccc2ncnc(Nc3ccc(F)c(Cl)c3)c2c1)c1cccs1	68.9% (inactive)
O=[N+]([O-])c1ccccc1CN1CCCCC1	106% (inactive)
COc1cc2c(cc1OCCCOc1cc3c(cc1OC)C(=O)N1CCC[C@H]1C=N3)C=CC(C)(C)O2	85.9% (inactive)
CCCCCCCCCC1=NC(C)(C)CN1C(C)(C)CO	92.1% (inactive)
COCCn1c(Nc2ccc(C(=O)NO)cc2)nc2ccccc21	69.6% (inactive)
O=C(CSc1ccc(Cl)cc1)Nc1ccc(-c2nc3ccccc3s2)c(Cl)c1	62.7% (inactive)
COc1cc(/C=C2\C(=O)Nc3ccc(N(C)C)cc32)cc(OC)c1OC	36.2% (inactive)
CC(C)(C)NC(=O)C(OC(=O)C1CCc2cc(F)ccc2O1)c1ccccc1Cl (stereo unspecified)	97.1% (inactive)
